Screening data (PubChem BioAssay)
RMI FANCM FP – blocks RMI1/RMI2 complex binding to FANCM MM2 peptide. FP signal (polarization) at 33 µM. Fluorescence polarization, RMI core complex with F-MM2 peptide; active compounds read low. hit rate 0.58% among 70,000. AID 1159607; in the data active = FP signal below about 40
Of the large screens only hits and unclear results are named; the others gave an inactive call; ! = a repeat was not active. This is one part of a sample in which hits are shown more often than they occur.

CCOc1ccc(-c2noc(CSc3nc4ccsc4c(=O)n3C3CC3)n2)cc1	RMI FANCM FP 39
Cc1nnc(NC(=O)CSc2nnc(Cc3ccccc3)o2)s1	none
Cc1nc(-n2nc(-c3cccs3)cc2NC(=O)c2cc3ccccc3o2)[nH]c(=O)c1C	none
CC(=O)O[C@H]1C[C@@H]2CC[C@@H]3[C@H](CC[C@@]4(C)[C@H]3C[C@H]([N+]3(C)CCCCC3)[C@@H]4OC(C)=O)[C@@]2(C)C[C@@H]1[N+]1(C)CCCCC1	none
CC(C)(C)OC(=O)NCc1n[nH]c(=S)n1-c1ccccc1	none
CC1CCN(C(C)CNC(=O)Nc2ccccc2C(F)(F)F)CC1 (stereo unspecified)	none
COc1ccc(S(=O)(=O)NCc2ccccc2)cc1OC	none
Nc1nc2c(cc3c4c(cccc42)CC3)s1	none
CCOc1ccc(-c2noc(CSc3nc4ccsc4c(=O)n3-c3cccc(OC)c3)n2)cc1	none
NC[C@H]1O[C@H](OC2[C@@H](N)C[C@@H](N)[C@H](O)[C@H]2O[C@@H]2O[C@H](CO)[C@@H](O)[C@H]2O)[C@H](N)[C@@H](O)[C@@H]1O (stereo partly specified)	none
Cc1c(C)c2c(c(C)c1O)CC[C@@](C)(CCC[C@H](C)CCC[C@H](C)CCCC(C)C)O2	none
O=C(CCCCc1nc2ccccc2s1)OCC(=O)c1ccc(F)cc1	none
COc1cccc2cc(C(=O)Nc3nnc(-c4ccc5c(c4)OCO5)o3)oc12	none
O=C(CSc1nc(-c2ccccc2)c2ccccc2n1)NCC1CCCO1 (stereo unspecified)	none
O=S(=O)(N=Cc1cc(Br)ccc1O)c1ccccc1	RMI FANCM FP 21
CC(C(=O)c1ccc(-c2ccccc2F)cc1)N1CCN(c2ccc(C#N)cc2)CC1 (stereo unspecified)	RMI FANCM FP 25!
CC(=O)N1CC(C)=C(C#N)C1O (stereo unspecified)	RMI FANCM FP -1
CCN1CCCc2cc(CCNC(=O)c3ccc(OC(C)C)cc3)ccc21	RMI FANCM FP 20
CCN1CCCc2cc(CCNC(=O)C(=O)NCCN3CCOCC3)ccc21	none
CCNc1[nH]c(=S)nc2sc3c(c12)CCN(C)C3	RMI FANCM FP -15
O=C(NCc1cccs1)c1csc(Nc2ccc(OC(F)F)cc2)n1	none
Cn1c(-c2c(N)n(Cc3ccco3)c3nc4ccccc4nc23)nc2ccccc21	none
S=c1[nH]nc(-c2ccncc2)n1/N=C\c1cn(-c2ccccc2)nc1-c1cccs1	none
COc1ccc(OC)c(NC(=O)C(=O)NCCc2ccc(N3CCCC3)cc2)c1	none
O=C(Nc1nc(-c2ccccn2)cs1)c1ccc2ncsc2c1	none
O=[N+]([O-])c1ccc(Sc2ccc(Cl)cc2Cl)c2nonc12	RMI FANCM FP 33
COc1ccccc1NC(=O)Cn1nc(-c2ccccc2)c2sc(N3CCCC3)nc2c1=O	none
O=c1cc(CN2CCOCC2)c2cc3c(cc2o1)CCC3	none
CC(C)N1CCc2c(sc(N)c2C(N)=O)C1	RMI FANCM FP -30
COc1cccc2cc(C(=O)Nc3nnc(-c4ccc(SC)cc4)o3)oc12	RMI FANCM FP 32
O=C(NC(=O)N1CCN(c2ccc(F)cc2)CC1)c1ccccc1	none
O=[N+]([O-])c1ccc(SC2=NCCN2)c(Cl)c1	none
CCOc1ccc(-c2noc(CCn3c(=O)[nH]c4ccccc4c3=O)n2)cc1OC	none
O=C(Nc1ccc(Br)cc1)c1cnc2n(c1=O)CCS2	none
O=C(/C=N\O)Nc1ccccc1C(=O)O	none
Cc1c(C)c2c(c(C)c1O)CCC(C)(CN1CCN(c3cc(N4CCCC4)nc(N4CCCC4)n3)CC1)O2 (stereo unspecified)	none
O=C(CN1CCC2(CC1)NC(=O)N(Cc1ccc(Cl)cc1)C2=O)Nc1ccccc1F	none
O=C(c1ccccc1Cl)N1CCN(Cc2nc3ccccc3[nH]2)CC1	none
O=C(Nc1ccccc1)c1csc(-c2ccccc2)n1	none
O=C(O)c1cccc(Nc2nc3ccccc3nc2NS(=O)(=O)c2ccc(F)cc2)c1	none
Clc1ccc(-c2csc(CN3CCNCC3)n2)cc1	none
COc1cccc(NC(=O)Cn2nc(C3CC3)c3cnn(-c4ccccc4C)c3c2=O)c1	none
NC[C@@H]1O[C@H](O[C@H]2[C@@H](O)[C@H](O[C@@H]3[C@@H](O)[C@H](N)C[C@H](N)[C@H]3OC3O[C@H](CO)[C@@H](O)[C@H](O)[C@H]3N)O[C@@H]2CO)[C@H](N)[C@@H](O)[C@@H]1O (stereo partly specified)	RMI FANCM FP 4
Cc1ccc(S(=O)(=O)c2ccc(C(=O)N3CCN(c4ccccc4Cl)CC3)cn2)cc1C	none
Cn1c(-c2nc(C(=O)NN3CCOCC3)cs2)cc2ccccc21	RMI FANCM FP 3
CN1CCc2c(sc3nc(NC(=O)c4ccc(OC(F)(F)F)cc4)sc(=O)c23)C1	none
Cc1cc(-c2ccccc2)nc(SCC(=O)Nc2cccc(C(F)(F)F)c2)n1	none
COc1ccc(NS(=O)(=O)c2ccc(NC(C)=O)cc2)cc1	none
COC(=O)Cn1c(=NC(=O)c2ccc(OC)cc2)sc2cc(NC(C)=O)ccc21	none
O=C1c2cccc3cc([N+](=O)[O-])cc(c23)C(=O)N1CCc1ccccn1	none
Cc1cc(NC(=O)C(=O)NCC(c2cccn2C)N2CCc3ccccc3C2)no1 (stereo unspecified)	none
CC(=O)OC[C@H]1O[C@@H](OCc2ccccc2)[C@H](OC(C)=O)[C@@H](OC(C)=O)[C@@H]1OC(C)=O	none
CSc1nc(C=Nc2nc(C)cc(C)n2)c(O)n1Cc1cccc(Cl)c1	none
NC[C@@H]1O[C@H](O[C@@H]2[C@@H](CO)OC(O[C@@H]3[C@@H](O)[C@H](N)C[C@H](N)[C@H]3O[C@H]3O[C@H](CO)[C@@H](O)[C@H](O)[C@H]3N)[C@@H]2O)[C@H](N)[C@@H](O)[C@@H]1O (stereo partly specified)	none
CCc1ccccc1NC(=O)c1cn(Cc2ccccc2)nc1OCc1ccccc1	none
CSc1ccccc1C(=O)Nc1sc2c(c1C(N)=O)CCN(C(C)C)C2	none
Cc1nc(-n2nc(-c3cccs3)cc2NC(=O)COc2ccc(Cl)cc2)[nH]c(=O)c1C	none
O=C(Nc1ccc(F)c(C(F)(F)F)c1)C1CCN(c2ccc(-c3ccco3)nn2)CC1	none
CCCCOc1ccc(C(=O)NCCc2ccc3c(c2)CCCN3C)cc1	none
O=C(Nc1nc(-c2cccs2)c(C(=O)C(F)(F)F)s1)c1cc(-c2ccccc2)nc2ccccc12	RMI FANCM FP 19
